These results are taken from PubChem BioAssay AID492947 (National Center for Advancing Translational Sciences (NCATS), 2010).

The campaign covered roughly 330,000 compounds. About 80 (0.02%) were called active. Where a call stands in place of a potency, no number is given. Calls come from the whole dose curve; as a rule, active = well fitted activation curve with a large enough effect; inconclusive = small, poorly fitted or top-dose-only effect; inactive = flat fitted curve, though single readings scatter. The full list was thinned out, with actives kept by preference.
Potency is the fitted concentration of half-maximal effect.

Beta-2 adrenergic receptor (Homo sapiens), sequence (P07550 whole entry, looked up): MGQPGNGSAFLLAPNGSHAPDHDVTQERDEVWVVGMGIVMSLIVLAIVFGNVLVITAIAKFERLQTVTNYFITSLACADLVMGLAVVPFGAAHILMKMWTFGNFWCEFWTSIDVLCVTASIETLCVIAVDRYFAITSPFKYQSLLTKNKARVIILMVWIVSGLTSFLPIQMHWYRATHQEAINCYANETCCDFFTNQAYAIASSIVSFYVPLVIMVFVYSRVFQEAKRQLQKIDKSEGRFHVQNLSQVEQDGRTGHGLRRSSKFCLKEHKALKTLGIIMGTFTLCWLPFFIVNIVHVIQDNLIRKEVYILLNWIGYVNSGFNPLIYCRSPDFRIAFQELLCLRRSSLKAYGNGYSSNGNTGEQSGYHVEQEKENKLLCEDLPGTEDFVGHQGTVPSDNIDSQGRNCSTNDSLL

The target of the assay is Beta-2 adrenergic receptor (Homo sapiens) (UniProt P07550). Nature of the assay: qHTS assay of beta-arrestin-biased ligands of beta2-adrenergic receptor. Note: nearly all actives have a fitted effect of over 65% in size. The note with it: beta-arrestin recruitment to beta2AR, cell-based reporter; series mostly up to 46.1 µM. An excerpt:
NIH Molecular Libraries Probe Production Network [MLPCN]
NIH Chemical Genomics Center [NCGC]
PI: Bryan Roth and Bob Lefkowitz
The concept of biased agonism is an emerging concept of molecular pharmacology which proposes that seven transmembrane receptors (7TMRs) or G protein-coupled receptors (GPCRs), exist in multiple signaling conformations and complexes and that ligands (either agonists or antagonists) can induce signaling biased responses for distinct signal transduction cascades.
Furthermore, accumulating evidence over the last decade has drawn attention to a novel function of beta-arrestins as signal transducers that scaffold various signaling molecules upon activation of 7TMRs. […] This beta-arrestin-biased signaling presumably leads to distinct physiological outcomes from those by G protein activation.
Additionally, the active receptor conformations which […] on this beta-arrestin signaling are likely different from those activating G protein signaling
The goal of this screening project will be to discover and optimize novel beta-arrestin-biased ligands for beta2-AR signaling. A luminescent cell-based assay for beta2-AR-mediated agonism, known as the Tango assay, has been validated in which ligand binding of a recombinant beta2-AR and subsequent recruitment of a recombinant beta-arrestin lead to the release of the transcriptional activator tTA, which upregulates transcription of a tTA-responsive luciferase gene. […] Compounds were screened as a concentration-titration series that ranged from 46 microM to 0.6 nM.
NCGC Assay Protocol Summary:
Tango cells were dispensed into white, solid, tissue-culture-treated 1536-well plates at 1500 cells/well in DMEM, containing 1% fetal bovine serum (FBS). Then, 23 nL of compounds or DMSO were delivered to each well using a pin tool. Plates were incubated at 37 degrees C, 5% CO2 for 18 hr. Then 2.5 uL luminescent substrate mix (in-house prepared: 150 mM Tris-Cl, pH 7.6, 3 mM MgCl2, 1% Triton X-100, 5 mM DTT, 0.5 mM CoA, 0.15 mM ATP, 0.44 mM D-luciferin, final concentrations) was added to each well. Plates were then incubated for 15 minutes at room temperature, and subsequently measured on a ViewLux plate reader for luminescent signal using a clear filter with a 10 second exposure and 2x binning. The %Activity was determined from the corrected luminescence values.
Concentration-response curves were fitted to the signals arising from the resulting luminescence. The concentration-effect curves were then classified based on curve quality (r2), response magnitude and degree of measured activity, and compounds were subsequently categorized based on their curve class.
Keywords: biased agonism, beta2-AR, beta-arrestin, GPCR, 7TMR, Tango, luminescence, MLSMR, MLPCN, NIH Roadmap, qHTS, NCGC
In the case of `CC1Cc2ccccc2N1C(=O)Cn1cnc2ccccc2c1=O` (stereo unspecified), the Potency result is “inactive”.
Consider `CCOC(=O)C1CCN(C(=O)COC(=O)C2CCN(S(=O)(=O)c3ccc4c(c3)OCCO4)CC2)CC1`, for which the Potency result was “inactive”.
Take `CCOC(=O)c1sc(N)c(C#N)c1COC(=O)C1=COCCO1`: the Potency entry was “inactive”.
Regarding `CC(C)CC[n+]1ccn(C2=C([O-])c3ccccc3C(=O)/C2=N\S(=O)(=O)c2ccccc2)c1`, the Potency entry was “inactive”.
In the case of `COc1ccc(C(=O)N(CCN2CCOCC2)CC(=O)NC2CCCC2)cc1OC`, the Potency result was “inactive”.
In the case of `CC1CN(CCCOc2ccccc2-c2ccccc2)CC(C)O1` (stereo unspecified), the Potency result is “inactive”.
The result for `O=C(Cc1ccc(Cl)cc1)NC(=S)Nc1ccccc1O` reads “inactive”; that for `CCOC(=O)N1CCC(NC(=O)CCc2cn(C)c3ccccc23)CC1`, “inactive”.
Consider `CC(C)[C@H](NC(=O)c1ccc(F)cc1)C(=O)OCC(=O)NC(=O)c1cccn1C`, for which the Potency result is “inactive”.
In the case of `COc1ccc(OC)c(CNC(=O)Cn2nc(C)c3c(C)n(-c4ccc(C)cc4)nc3c2=O)c1`, the Potency result was “inactive”.
The result for `Cc1cc(NC(=O)CSc2nccn2-c2ccc([N+](=O)[O-])cc2)no1` reads “inactive”; that for `O=C(CCn1nnnc1CN1CCOCC1)N1CCC(c2ccccc2Cl)C1` (stereo unspecified), “inactive”; that for `CC(C)OCCCNC(=O)c1ccc(C2SCC(=O)N2Cc2ccco2)cc1` (stereo unspecified), “inactive”.
In the case of `CCN(CC(=O)Nc1ccccc1C(F)(F)F)C(=O)CSCc1c(C)noc1C`, the Potency result is “inactive”.
For `O=C(COc1ccc(Cl)cc1)NCc1nnc(SCC(=O)NCC2CCCO2)o1` (stereo unspecified), the Potency result was “inactive”.
Turning to `Cc1ccc(NN=Nc2nc3c([nH]2)c(=O)n(C)c(=O)n3C)cc1`, the Potency result was “inactive”.
For the molecule `C=CCNC(=S)N/N=C/c1ccc(OCc2ccccc2)cc1`, the Potency entry was “inactive”.
As for `CC(=O)Oc1ccc(-c2cccc(C(=O)N3CCCCC3)c2)cc1`, the Potency entry was “inactive”.
For `COc1ccc(CNS(=O)(=O)c2cc3c4c(c2)CCN4C(=O)CC3)cc1`, the Potency result was “inactive”.
Turning to `FC(F)(F)c1cc(C(F)(F)F)c2ccc(N3CCN(c4ccccc4)CC3)nc2n1`, the Potency result was “inactive”.
In the case of `CN(CC(=O)Nc1ccc(F)c(F)c1F)C(=O)Cn1cnc2c1c(=O)n(C)c(=O)n2C`, the Potency entry was “inactive”.
For `COc1ccccc1OCc1ccc(C(=O)NC(C)c2ccccc2)o1` (stereo unspecified), the Potency result is “inactive”.
On to `CCN(Cc1ccccc1)C(=O)CSc1nc(C)cc2c1C(=O)OC2`, for which the Potency entry is “inactive”.
For `Cc1ccccc1NC(=O)C(C)OC(=O)CCC(=O)N(CC(C)C)c1c(N)n(CC(C)C)c(=O)[nH]c1=O` (stereo unspecified), the Potency result is “inactive”.
Regarding `CCOc1ccc2c(c1)c(=O)c(S(=O)(=O)c1ccc(C)cc1)cn2CC`, the Potency result is “inactive”.
In the case of `COc1ccc(N=Nc2c(-c3ccc(OC)cc3)[nH]oc2=O)cc1` it was “inactive”; in that of `CC(C)C(c1nnnn1C(C)(C)C)N1CCN(Cc2cccnc2)CC1` (stereo unspecified), “inactive”; in that of `CC(=O)c1cccc(NC(=O)CN2C(=O)c3cccnc3Oc3ccc(Cl)cc32)c1`, “inactive”.
Turning to `COc1cc(NC(=O)c2ccc(-c3csc(C)n3)cc2)c(OC)cc1Cl`, the Potency entry was “inactive”.
In the case of `CC1CC(c2ccccc2)n2nc(NC(=O)c3cccs3)nc2N1` (stereo unspecified), the Potency result was “inactive”.
With `Cc1ccc(NC(=O)CN(C)C(=O)COC(=O)c2nccnc2N)cc1`, the Potency entry was “inactive”.
The result for `CC1CCCC(NC(=O)c2cc(-c3ccncc3)nc3ccccc23)C1C` (stereo unspecified) reads “inactive”; that for `CCOc1ccc(OCC)c(NC(=O)CSc2nnc(Cn3cnc4ccccc43)n2C)c1`, “inactive”; that for `CC1CCN(c2oc(-c3ccccc3F)nc2C#N)CC1`, “inactive”.
On to `O=C(c1cc2ccccc2o1)N1CCN(c2cccc(C(F)(F)F)c2)CC1`, for which the Potency entry was “inactive”.
Regarding `CC1(C)CC(=O)C(C=NCc2cccnc2)=C(O)C1`, the Potency entry was “inactive”.
`CN(C(=O)CSc1nnc(-c2ccc(C(C)(C)C)cc2)n1C)C1CCS(=O)(=O)C1` (stereo unspecified): the Potency result is “inactive”.
Regarding `Cc1ccccc1CCNC(=O)C1CCC(=O)N(Cc2ccc(Cl)cc2)C1` (stereo unspecified), the Potency entry was “inactive”.
The result for `CC1(C)O[C@H]2CC(=O)OCC23[C@H]2CC[C@@]4(C)[C@H](c5ccoc5)OC(=O)[C@H]5O[C@]54[C@]2(C)C(=O)C[C@@H]13` (stereo partly specified) reads “inactive”; that for `CCN(CC)Cc1csc2ccc(Br)cc12`, “inactive”; that for `C=CCn1c(SCC(=O)NC23CC4CC(CC(C4)C2)C3)nc(O)cc1=O`, “inactive”.
In the case of `COc1ccc(Cn2c(-c3ccc(Cl)cc3)c[n+]3ccccc23)cc1` it was “inactive”.
With `Cc1ccc(C(=O)N2CC(=O)Nc3ccc(F)cc3C2c2ccc(F)cc2)cc1` (stereo unspecified), the Potency result was “inactive”.
In the case of `O=C(Nc1c(-c2ccccc2)nc2c(Br)cc(Br)cn12)c1ccco1` it was “inactive”.
As for `COc1ccc(Cl)cc1S(=O)(=O)N1CCC(O)(c2ccc(Cl)cc2)CC1`, the Potency result was “inactive”.
As for `Cc1ccc(SCC(=O)NNC(=O)c2ccc(S(C)(=O)=O)cc2)cc1`, the Potency entry was “inactive”.
On to `COc1ccc([N+](=O)[O-])cc1NC(=O)C(C)OC(=O)C1c2ccccc2Oc2ccccc21` (stereo unspecified), for which the Potency result is “inactive”.
On to `N#C/C(=C\c1cccnc1)C(=O)Nc1ccc(SC(F)F)cc1`, for which the Potency entry was “inactive”.
Regarding `CCOC(=O)CC1COCCN1C(=O)c1cc(COc2ccc(F)c(F)c2)on1` (stereo unspecified), the Potency entry is “inactive”.
For `Cc1ccc(C(C(=O)NCC2CCCO2)N(C(=O)c2snc(C(N)=O)c2N)c2ccc(C(C)C)cc2)o1` (stereo unspecified), the Potency result was “inactive”.
With `Oc1ccc(N=Cc2sc3ccccc3c2Cl)cc1`, the Potency was 13 µM (active).
In the case of `O=C(Cn1nnc2ccccc2c1=O)Nc1cc(C(F)(F)F)ccc1N1CCOCC1` it was “inactive”.
In the case of `COc1ccc2ccccc2c1CNCc1ccccn1` it was “inactive”; in that of `CC(C)(C)CC(C)(C)NCC(O)COCCOc1ccc(Br)cc1` (stereo unspecified), “inactive”; in that of `CCC(C)NC(=O)c1nn(C)c(=O)c2ccccc12` (stereo unspecified), “inactive”.
For `CNc1nccc(-c2ccc(Cl)cc2)c1C#N`, the Potency entry is “inactive”.
On to `Cc1ccc(/C=N/NC(=O)CN2CCN(Cc3ccccc3)CC2)s1`, for which the Potency entry is “inactive”.
For `[O-][N+]12CCCCC1CCCC2CO` (stereo unspecified), the Potency result is “inactive”.
Turning to `COc1ccccc1CNS(=O)(=O)CC12CCC(CC1=O)C2(C)C` (stereo unspecified), the Potency result is “inactive”.
The result for `COc1ccc(CNC(=O)C(C)NCc2ccccc2Cl)cc1` (stereo unspecified) reads “inactive”; that for `COc1ccc(NC(=O)Cn2c(-c3ccc(OC)cc3)cn(-c3ccc(C)cc3)c2=O)cc1`, “inactive”; that for `COC/C=C/C1=CC2=CC(=O)C(C)(OC(=O)CCC(=O)OC)C(=O)C2=CO1` (stereo unspecified), “inactive”.
As to `Cc1nc2scc(-c3cccs3)c2c(=O)n1N`, the Potency entry is “inactive”.
Take `CC(=O)N/C(=C\c1ccccc1)C(=O)OC(C)C(=O)N(C)c1ccccc1` (stereo unspecified): the Potency entry was “inactive”.
Take `COC(=O)C1(C)NC(c2ccc(C)cc2)C2C(=O)N(c3ccc(F)cc3)C(=O)C21` (stereo unspecified): the Potency entry was “inactive”.
Turning to `O=C(CSc1ccc(-c2ccc(-n3cccn3)cc2)nn1)Nc1ccc([N+](=O)[O-])cc1`, the Potency entry was “inactive”.
